# Reference: PubChem BioAssay AID463173 (ICCB-Longwood Screening Facility, Harvard Medical School, 2010)
# Hit rate of the full screen: of about 52,000 compounds, about 4,300 (8.3%) were called active. The sample holds actives, similar compounds and a random draw of the others, so the mix is not that of the screen. Rule as the data show it: active = survival mostly below about 52% (no sharp cut-off); inactive = mostly above about 56%.
# Tested on: DeltatarO mutant
# Assay: growth inhibition of S. aureus wild type versus tarO mutant, primary screen, teichoic acid synthesis inhibitors, RN4220, OD600 (AID 463173)
# Conditions: OD600, 18 h, active compounds read low, screened at 18.75 µg/mL (by protocol)
row,SMILES,survival
1,CN(Cc1ccccc1)S(=O)(=O)c1ccc(F)c(C(=O)Nc2ccccc2C(F)(F)F)c1,-5% (active)
2,Cc1cc(Nc2ccc(C(C)C)cc2)nc(-n2nc(C)cc2C)n1,90% (inactive)
3,CC(C)(C)NC(=O)CCSc1nc(-c2ccc3c(c2)OCO3)cc(C(F)(F)F)n1,15% (active)
4,Cc1csc2nc(-c3cccc(NC(=O)c4ccccc4F)c3)cn12,126% (inactive)
5,CN(c1ccccc1)S(=O)(=O)c1nnc(NC(=O)COc2ccccc2)s1,56% (inactive)
6,O=c1c2oc3ccccc3c2n(Cc2ccc(Cl)cc2)c(=O)n1Cc1ccccc1,108% (inactive)
7,CCCCCn1c(-c2ccc(OC)c(OC)c2)nc2ccccc21,1% (active)
8,CC(=O)N1c2ccc(S(=O)(=O)NCC3CCC(C(=O)NCCC(C)C)CC3)cc2CC1C (centres undefined),102% (inactive)
9,Cn1c(CNC(=O)CSc2n[nH]c(-c3ccccc3Cl)n2)nc2ccccc21,75% (inactive)
10,CCCOC(=O)c1c(NC(=O)C(C)Sc2nc(-c3ccccc3)cc(C(F)(F)F)n2)sc(C(=O)N(C)C)c1C (centres undefined),132% (inactive)
11,CC(=O)NC(C)c1nc2ccccc2n1Cc1ccccc1Cl (centres undefined),83% (inactive)
12,Cc1cc(NC(=O)c2cccnc2)cc(-c2nc3cc(Cl)ccc3o2)c1O,140% (inactive)
13,COc1ccc(-c2nc(C)c(CCNC(=O)C(=O)Nc3ccccc3F)s2)cc1,115% (inactive)
14,Cc1ccc(Cl)cc1-n1ncc2c(N3CCC(C)CC3)ncnc21,128% (inactive)
15,CCN(c1ccccc1)c1nnc(NC(=O)Nc2cccc(C(F)(F)F)c2)s1,88% (inactive)
16,O=C(O)c1cccnc1N1CCOCC1,84% (inactive)
17,Cc1cc(-c2ccccc2)n2nc(-c3cccc(Br)c3)cc2n1,14% (active)
18,CCn1c(=O)c2cc(C(=O)NCCc3ccc(OC)c(OC)c3)sc2c2ccccc21,42% (active)
19,Cc1c(C(=O)N(C)C)sc2c1c(=O)n(-c1ccccc1C(F)(F)F)c(=O)n2Cc1cccc(F)c1,78% (inactive)
20,CCOc1ccc(NC(=O)c2cc(=O)c3ccc(C)c(C)c3o2)cc1,60% (inactive)
21,COc1ccc(-c2cn3c(n2)sc2cc(C(=O)NC4CCCCC4)ccc23)cc1,79% (inactive)
22,CCOc1cc(C2C(C(=O)OC)=C(C)NC3=C2C(=O)c2ccccc23)cc(Br)c1OCC (centres undefined),47% (inactive)
23,Cc1cc(C)cc(-n2c(SCC(=O)N3CCC(C)CC3)nc3c([nH]c4ccccc43)c2=O)c1,17% (active)
24,CCc1ccccc1N(C)C(=O)Cn1cnc2sc(C)c(S(=O)(=O)N3CCC(C)CC3)c2c1=O,71% (inactive)

row,SMILES,survival
1,O=C(CNC(=O)c1ccc(F)cc1)OCc1cc(=O)n2nc(C3CC3)sc2n1,81% (inactive)
2,Cc1ccc2c(c1)-c1c(c(C(=O)NCCc3ccccc3)nn1C)CS2,37% (active)
3,O=C(CSc1ncc(CO)n1Cc1ccc(F)cc1)NCc1ccco1,126% (inactive)
4,CC(C)CCNC(=O)C1CCC(Cn2c(=O)c3sccc3n(CC(=O)NC(C)C)c2=O)CC1 (centres undefined),95% (inactive)
5,CC(C)(C)OC(=O)N1CCC(c2c(C(=O)Nc3ccc4c(c3)OCCO4)cnn2-c2ccccc2)CC1,96% (inactive)
6,COc1cc(Cl)c(C)cc1Nc1c2c(nc3ccccc13)CCC2,70% (inactive)
7,CCOC(=O)C1CCN(C(=O)Cn2ncc3c([nH]c4ccccc43)c2=O)CC1,25% (active)
8,Cc1ccc(C(=O)N/C(=C\c2cn(S(=O)(=O)N(C)C)c3ccccc23)C(=O)NCCCn2ccnc2)cc1,80% (inactive)
9,Cc1ccc(Cn2ccnc2SCC(=O)NC2CCCC2)cc1,89% (inactive)
10,O=C(NC1CCCCC1)NC1CCN(Cc2nnnn2Cc2ccc(F)cc2)CC1,88% (inactive)
11,CCOc1ccc(NC(=O)C2CCC(CNS(=O)(=O)c3ccc4c(c3)CCCC(=O)N4)CC2)cc1 (centres undefined),47% (active)
12,CCOc1ccc(C(=O)Nc2ccc(Cl)c(-c3nc4cc(C)cc(C)c4o3)c2)cc1,66% (inactive)
13,CCn1cc(S(=O)(=O)c2cc(C)cc(C)c2)c(=O)c2cc(F)c(N3CCCCC3)cc21,86% (inactive)
14,COc1ccc(CC(=O)N2CC(=O)Nc3ccc(Br)cc3C2c2ccc(F)cc2)cc1 (centres undefined),30% (active)
15,O=C(NCCN1CCCCC1)Nc1c[nH]c2c(Cl)cccc2c1=O,102% (inactive)
16,COc1ccc(NC(=O)C2=CC(c3ccc4c(c3)OCO4)=NS(=O)(=O)N2C)cc1OC,79% (inactive)
17,CCC(=O)Nc1ccc(NC(=O)c2ccc(F)cc2)nc1,85% (inactive)
18,CCc1nn2c(=O)cc(COC(=O)CNC(=O)c3ccccc3)nc2s1,123% (inactive)
19,COc1ccc(C2CC3(CC(C)(C)NC(=O)N3)Oc3cc(O)ccc32)cc1 (centres undefined),102% (inactive)
20,O=C(Nc1ccc(OC(F)(F)F)cc1)C1CCCN(S(=O)(=O)c2ccc(Br)s2)C1 (centres undefined),80% (inactive)
21,CC(=O)c1c(C)n(-c2cccc(C)c2)c2ccc(OC(=O)COc3ccccc3)cc12,70% (inactive)
22,N#Cc1nc(-c2ccc(COc3ccc(Cl)cc3)o2)oc1N1CCCCC1,49% (inactive)
23,CCOc1ccccc1NC(=O)Cn1c(=O)n(-c2ccc(Cl)cc2)c(=O)c2oc3ccccc3c21,69% (inactive)
24,CCN1CCC(N(Cc2ccc3c(c2)OCO3)C(=O)Nc2cc(Cl)ccc2C(=O)OC)CC1,126% (inactive)

row,SMILES,survival
1,COc1ccc(CNC(=O)c2ccc3c(c2)N(Cc2c(F)cccc2Cl)C(=O)CS3)cc1,124% (inactive)
2,Cc1ccc(NC(=O)C(Cc2ccccc2)NS(=O)(=O)c2cccc3nsnc23)c(C)c1 (centres undefined),125% (inactive)
3,Cc1ccccc1OCCSc1nc2ccc(NC(=O)c3ccccc3)cc2s1,57% (inactive)
4,COc1cccc(Cn2c(=O)n(CC3CCC(C(=O)N4CCOCC4)CC3)c(=O)c3sccc32)c1 (centres undefined),124% (inactive)
5,COc1ccc(CC(=O)NCc2ccc3c(c2)CCN3C(C)=O)cc1,96% (inactive)
6,CC(=O)Nc1ccc(S(=O)(=O)Nc2ccc(-c3cn4c(C)csc4n3)cc2)cc1,89% (inactive)
7,CCc1nc(SC)ncc1C(=O)NCc1cccc(Br)c1,89% (inactive)
8,CSc1ncc(C(=O)N2CCN(c3ccc(Cl)cc3)CC2)c(C)n1,106% (inactive)
9,O=c1ccc(-c2ccccc2)nn1Cc1ccc(F)cc1Cl,49% (inactive)
10,Cc1cccc(N2CCN(S(=O)(=O)c3ccc4c(c3)CCCN4C(=O)C3CCC3)CC2C)c1 (centres undefined),77% (inactive)
11,C#CCOc1ccc(C2C(C(=O)OC)=C(C)NC3=C2C(=O)c2ccccc23)cc1OCC (centres undefined),167% (inactive)
12,CC(C)c1ccc(NC(c2nnc(-c3ccccc3)o2)c2ccc(F)cc2Cl)cc1 (centres undefined),84% (inactive)
13,CCOc1ccc(NC(=O)c2ccc(-c3cccc(Cl)c3C)o2)cc1,42% (active)
14,Cc1ccc(CCNC(=O)c2ccc3c(=O)n(-c4ccccc4)c(=O)[nH]c3c2)cc1,86% (inactive)
15,Cc1nn(C(=O)c2ccc(Br)cc2)c(C)c1S(=O)(=O)N1CCOCC1,79% (inactive)
16,CC1CCCC(C)N1C(=O)CN1CCC(N2CCCCC2)CC1 (centres undefined),94% (inactive)
17,COc1ccc(OCC(=O)Nc2ccc(-c3nc4cc(Cl)ccc4o3)cc2)cc1,134% (inactive)
18,Cc1nc(-c2ccccc2)sc1-c1ccc(SCC(=O)NCc2ccccc2)nn1,58% (inactive)
19,Cc1ccc(OCCCC(=O)Nc2sc3c(c2C(N)=O)CCC(C)C3)cc1 (centres undefined),159% (inactive)
20,COc1ccc(S(=O)(=O)c2c(O)c(C)cc(NC(=O)c3ccccc3)c2C(C)C)cc1,80% (inactive)
21,Cn1nc(-c2ccccc2F)c2cc(C(=O)NCc3cccc(Cl)c3)sc21,41% (active)
22,COc1ccc(S(=O)(=O)N(Cc2nc(-c3cccc(C)c3)no2)C2CCCCC2)cc1,57% (inactive)
23,CCOC(=O)c1c(C)oc2ncnc(Nc3ccc(OC)cc3OC)c12,97% (inactive)
24,CCOc1ccccc1NC(=O)CSc1nc2ccccc2nc1N1CCOCC1,4% (active)

row,SMILES,survival
1,COc1cccc(Nc2sc(C(=O)c3ccc(F)cc3)c(N)c2C(=O)NCc2ccc(Cl)cc2)c1,8% (active)
2,Nc1c(C(=O)Nc2ccccc2)nnn1Cc1ccc(F)cc1Cl,99% (inactive)
3,COc1cccc(Cn2c(Oc3cc(C)cc(C)c3)nc3c2c(=O)n(C)c(=O)n3C)c1,31% (active)
4,Clc1ccc(-c2ccc(CNCCSc3nnnn3-c3ccccc3)o2)cc1,52% (inactive)
5,COc1ccc(NCc2nc3ccccc3n2CCOc2ccc(C)cc2)cc1,17% (active)
6,Cc1ccc(NC(=O)CSc2ncc(S(=O)(=O)c3ccc(C(C)C)cc3)c(=O)[nH]2)cc1C,87% (inactive)
7,COc1cc(NC(=O)NCCn2nnc3cc(S(=O)(=O)N(C)C)ccc32)cc(OC)c1OC,84% (inactive)
8,Cc1ccc(NC(=O)CSc2nc3c(oc4ccccc43)c(=O)n2Cc2ccco2)cc1,70% (inactive)
9,Cc1ccc2oc(C(=O)N3CCC(c4nc5ccccc5s4)CC3)c(C)c2c1,52% (inactive)
10,Cc1cc(C)c(/C=C/c2onc(C)c2S(=O)(=O)N2CCC(C(=O)Nc3ccc(Cl)c(C(F)(F)F)c3)CC2)c(C)c1,67% (inactive)
11,COC(=O)C(C)Oc1ccc(N2C(=O)c3ccccc3C2=O)cc1 (centres undefined),75% (inactive)
12,Fc1ccc(CNc2nc(-c3ccc(Cl)cc3)cc(C(F)(F)F)n2)cc1,12% (active)
13,CC(C)c1ccc(OCC(=O)Nc2c(C(=O)c3ccc(F)cc3)oc3ccccc23)cc1,65% (active)
14,COc1cccc(CNc2sc3c(c2C(=O)Nc2ccc(OC)cc2OC)CCC3)c1,99% (inactive)
15,Cc1nn(C(C)C(=O)Nc2cccc(F)c2)c(=O)c2c1sc1ccccc12 (centres undefined),108% (inactive)
16,COc1ccc2oc(=O)c(C(=O)N3CCN(c4ccc(C)cc4)CC3)cc2c1,91% (inactive)
17,Cc1c(C#N)c2ccccc2n1CC(=O)NC1CCCCCC1,72% (inactive)
18,CCCN(C(=O)c1cc2c(s1)-c1ccccc1OC2)c1ccc(C(C)C)cc1,-3% (active)
19,Cc1cc(NC(=O)Nc2csc3c2CCCC3)ccc1Br,44% (inactive)
20,Cc1ccc(C)c(Nc2nnc(-c3ccc(C)c(S(=O)(=O)N4CCN(C)CC4)c3)c3ccccc23)c1,84% (inactive)
21,Cc1nnc(SCC#N)n1C,92% (inactive)
22,Cc1ccc(CNC(=O)CSc2ncc(S(=O)(=O)c3ccc(Br)cc3)c(=O)[nH]2)cc1,125% (inactive)
